In the supplement of paper PMC6992640:
Where a name gives a salt, the structure may show the parent alone. ± gives the standard deviation of the averaged measurements.

Tests used:
Test in all cases: cell viability (% of vehicle); higher = less cytotoxic
Conditions in all cases: 10 µM; 72 h
[1] = system: HCI01 (cells of a triple-negative basal-like breast cancer xenograft)
[2] = system: HCI03 (cells of an ER-positive luminal breast cancer xenograft)
[3] = system: HCI09 (cells of a triple-negative luminal androgen receptor type breast cancer xenograft)
[4] = system: HCI11 (cells of an ER-positive luminal breast cancer xenograft)
[5] = system: HCI13 (cells of an ER-positive luminal breast cancer xenograft)
[6] = system: HCI16 (cells of a triple-negative basal-like breast cancer xenograft)
[7] = system: UCD52 (cells of a triple-negative basal-like breast cancer xenograft)
[8] = system: WHIM2 (cells of a triple-negative basal-like breast cancer xenograft)
[9] = system: WHIM30 (cells of a triple-negative basal-like breast cancer xenograft)
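Also: PDX cells carrying CMV promoter-driven luciferase, viability read as total photon flux per second by IVIS imaging following D-luciferin, vehicle control 0.1% DMSO.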

Row | Compound | cell viability [1] | cell viability [2] | cell viability [3] | cell viability [4] | cell viability [5] | cell viability [6] | cell viability [7] | cell viability [8] | cell viability [9]
1 | CC(C=CC1=C(C)CCCC1(C)C)=CC=CC(C)=CC(=O)O [Isotretinoin] | 139 ± 2 | 109 | 91.69 ± 0.3 | 122 | 119 ± 3.2 | 105 | 190 ± 2.4 | 91.5 ± 10 | 142.94 ± 0.0078
2 | Nc1nc(=O)n(C2CSC(CO)O2)cc1F (stereo unspecified) [Emtricitabine] | 105 ± 9.3 | 153 | 104 ± 12 | 107 | 113 ± 11 | 94.6 | 79.81 ± 0.75 | 90 ± 8.8 | 98.1 ± 1.3
3 | CC1(C)SC2C(NC(=O)C(C(=O)[O-])c3ccccc3)C(=O)N2C1C(=O)[O-].[Na+].[Na+] (stereo unspecified) [Carbenicillin, Disodium Salt] | 93 ± 4.2 | 92.6 | 94 ± 0.98 | 103 | 86.7 ± 1.1 | 105 | 85.4 ± 3.6 | 110 ± 17 | 115 ± 2
4 | CC(Cc1ccc(O)c(O)c1)(NN)C(=O)O (stereo unspecified) [Carbidopa] | 116 ± 20 | 122 | 121 ± 20 | 79.8 | 119 ± 14 | 149 | 124 ± 9.1 | 81.6 ± 11 | 126 ± 6.2
5 | COc1ccccc1N1CCN(CCCNc2cc(=O)n(C)c(=O)n2C)CC1.Cl [Urapidil HCl] | 96.7 ± 8.1 | 125 | 89.54 ± 0.6 | 80.2 | 93.3 ± 1.2 | 105 | 97.6 ± 7.3 | 98.8 ± 5.4 | 111 ± 3.3
6 | CC[C@H](C)[C@@H]1NC(=O)[C@H](Cc2ccc(O)cc2)NC(=O)[C@@H](N)CSSC[C@@H](C(=O)N2CCC[C@H]2C(=O)N[C@@H](CC(C)C)C(=O)NCC(N)=O)NC(=O)[C@H](CC(N)=O)NC(=O)[C@H](CCC(N)=O)NC1=O [Oxytocin] | 116 ± 13 | 110 | 99.7 ± 2.2 | 69.2 | 134 ± 41 | 128 | 115 ± 1.7 | 126 ± 1.9 | 134 ± 8.1
7 | CS(=O)(=O)O.OC(CCN1CCCCC1)(c1ccccc1)c1ccccc1 [Pridinol Methanesulfonate] | 113 ± 3.7 | 104 | 124 ± 47 | 119 | 92.6 ± 12 | 112 | 86.1 ± 6.1 | 164 ± 89 | 129 ± 10
8 | COc1ccccc1N1CCN(CC(O)COc2cccc3ccccc23)CC1 (stereo unspecified) [Naftopidil] | 116 ± 8.4 | 84.3 | 87.2 ± 14 | 107 | 103 ± 19 | 108 | 67.4 ± 2.8 | 89.8 ± 24 | 104 ± 12
9 | O=C1C(=O)c2ccccc2C(O)=C1C1CCC(c2ccc(Cl)cc2)CC1 (stereo unspecified) [Atovaquone] | 81.6 ± 34 | 82.3 | 27.7 ± 4.7 | 54.9 | 50 ± 1.9 | 116 | 78.9 ± 15 | 99.7 ± 8.7 | 72.4 ± 1.9
10 | Cc1cc(C)c2c(c1)C(N(Cc1cc(C(F)(F)F)cc(C(F)(F)F)c1)c1nnn(C)n1)CCCN2CC1CCC(C(=O)O)CC1 (stereo unspecified) | 41.2 ± 16 | 135 | 61.9 ± 53 | 98.5 | 51.4 ± 8.7 | 139 | 119 ± 2.1 | 91.8 ± 4.9 | 110 ± 6.3
11 | CON=C(C(=O)NC1C(=O)N2C(C(=O)O)=C(CSC(=O)c3ccco3)CSC12)c1csc(N)n1.Cl (stereo unspecified) [Ceftiofur HCl] | 90.2 ± 12 | 132 | 95.9 ± 8.5 | 100 | 56.9 ± 2.3 | 103 | 103 ± 12 | 104 ± 10 | 111 ± 14
12 | CC(CN1c2ccccc2Sc2ccccc21)N(C)C (stereo unspecified) [Promethazine HCl] | 106 ± 15 | 90 | 75.8 ± 5.4 | 92.9 | 96.1 ± 3.6 | 107 | 73.3 ± 6.1 | 85 ± 17 | 114 ± 7.7
13 | NCCS(=O)(=O)O [Taurine] | 105 ± 23 | 119 | 101 ± 18 | 86.6 | 61.4 ± 7.8 | 115 | 75.92 ± 0.27 | 109 ± 19 | 115 ± 9.7
14 | O=C1CN(/N=C/c2ccc(-c3ccc([N+](=O)[O-])cc3)o2)C([O-])=N1.[Na+] [Dantrolene, sodium salt] | 98.7 ± 15 | 174 | 83.5 ± 7.8 | 99.1 | 105 ± 9.9 | 110 | 92.4 ± 4.7 | 104 ± 4 | 130 ± 7.4
15 | CC(C)NCC(O)c1ccc(O)c(O)c1.Cl (stereo unspecified) [Isoprenaline HCl] | 95.7 ± 15 | 108 | 87.2 ± 13 | 90.3 | 76.2 ± 2 | 122 | 91.9 ± 9.1 | 77.2 ± 5.8 | 113 ± 7.1
16 | CC(c1ncncc1F)C(O)(Cn1cncn1)c1ccc(F)cc1F (stereo unspecified) [Voriconazole] | 121 ± 8.9 | 133 | 98.8 ± 11 | 121 | 137 ± 7.1 | 115 | 106 ± 22 | 105 ± 9.5 | 137 ± 22
17 | CCCCC(=O)N(Cc1ccc(-c2ccccc2-c2nnn[nH]2)cc1)[C@H](C(=O)O)C(C)C.CCOC(=O)[C@H](C)C[C@@H](Cc1ccc(-c2ccccc2)cc1)NC(=O)CCC(=O)O | 98.1 ± 17 | 141 | 95.6 ± 18 | 92.9 | 87.9 ± 5.7 | 112 | 95.1 ± 8.6 | 93.4 ± 8.2 | 131 ± 11
18 | CC(C)OC(=O)OCOP(=O)(COC(C)Cn1cnc2c(N)ncnc21)OCOC(=O)OC(C)C.O=C(O)C=CC(=O)O (stereo unspecified) [Tenofovir Disoproxil Fumarate] | 106 ± 2.7 | 130 | 94.5 ± 7.6 | 97 | 51.9 ± 9.2 | 105 | 106 ± 12 | 118 ± 28 | 136 ± 10
19 | CN1CCN(c2nc(C3=C(c4c[nH]c5ccccc45)C(=O)NC3=O)c3ccccc3n2)CC1 [Sotrastaurin (AEB071)] | 134 ± 40 | 102 | 173 ± 34 | 136 | 109 ± 1.9 | 111 | 63.9 ± 1.5 | 195 ± 10 | 111 ± 6.1
